Data as given in PubChem BioAssay AID1159580 (chemical genetic matrix, 2015).
The whole screen tested about 5,500 compounds, of which about 2,000 (36%) were called active. Not shown: some 18% with an inconclusive outcome. Rule as the data show it: active = normalized growth mostly below about 0.91 (no sharp cut-off); inconclusive = no clear call, values can overlap the other calls; inactive = mostly above about 0.92. Some of the results follow.

Test: chemical genetic growth profiling, strain panel (AID 1159580);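 also: tested at 20 µM; growth read once vehicle control cultures reached saturation at 30 °C; 1 = growth at the plate median or of vehicle wells; lower values mean less growth of the strain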
Details: S. cerevisiae deletion strains, growth OD

Measured: normalized growth

CC(C)COC(=O)OCN1C(=O)CN(CCN2CC(=O)N(COC(=O)OCC(C)C)C(=O)C2)CC1=O
inactive: locus YAL040C, strain CLN3, active compounds read low 1.01 | locus YCL061C, strain MRC1 (second series), active compounds read low 1.01 | locus YDR150W, strain NUM1, active compounds read low 1.01 | locus YDR363W, strain ESC2, active compounds read low 1.01 | locus YER002W, strain NOP16, active compounds read low 0.997 | locus YGR078C, strain PAC10, active compounds read low 1 | locus YJR075W, strain HOC1, active compounds read low 1.01 | locus YMR307W, strain GAS1, active compounds read low 1.01 | locus YNL175C, strain NOP13, active compounds read low 1 | locus YNL197C, strain WHI3, active compounds read low 0.999 | locus YNL224C, strain SQS1, active compounds read low 0.996 | locus YNL322C, strain KRE1, active compounds read low 1.01 | locus YOR083W, strain WHI5 (second series), active compounds read low 1.01 | locus YPL055C, strain LGE1, active compounds read low 1.03

CCCCCc1ccc(S(=O)(=O)Nc2ccc3c(c2)C(=O)OC3)cc1
active: locus YLR113W, strain HOG1, active compounds read low 0.86
inactive: locus YAR019C, strain CDC15, active compounds read low 0.991 | locus YBL105C, strain PKC1, active compounds read low 0.994 | locus YBR135W, strain CKS1, active compounds read low 0.981 | locus YBR136W, strain MEC1, active compounds read low 0.982 | locus YBR160W, strain CDC28, active compounds read low 0.984 | locus YDL017W, strain CDC7, active compounds read low 0.985 | locus YDL028C, strain MPS1, active compounds read low 0.983 | locus YDL101C, strain DUN1, active compounds read low 0.998 | locus YDL108W, strain KIN28, active compounds read low 0.982 | locus YDL132W, strain cdc53, active compounds read low 0.985 | locus YDL214C, strain PRR2, active compounds read low 0.948 | locus YDR052C, strain DBF4, active compounds read low 0.998 | locus YDR054C, strain cdc34, active compounds read low 0.974 | locus YDR226W, strain ADK1, active compounds read low 0.987 | locus YDR477W, strain SNF1, active compounds read low 0.972 | locus YER123W, strain YCK3, active compounds read low 0.969 | locus YER133W, strain GLC7, active compounds read low 0.951 | locus YFL009W, strain cdc4, active compounds read low 0.981 | locus YFL029C, strain CAK1, active compounds read low 0.983 | locus YFR003C, strain YPI1, active compounds read low 0.987 | locus YFR019W, strain FAB1, active compounds read low 0.975 | locus YFR028C, strain CDC14, active compounds read low 0.985 | locus YGR040W, strain KSS1, active compounds read low 0.949 | locus YGR052W, strain FMP48, active compounds read low 1.03 | locus YGR092W, strain DBF2, active compounds read low 0.992 | locus YHR030C, strain SLT2, active compounds read low 0.997 | locus YHR079C, strain IRE1, active compounds read low 0.977 | locus YHR082C, strain KSP1, active compounds read low 1.02 | locus YHR205W, strain SCH9, active compounds read low 0.963 | locus YIL147C, strain SLN1, active compounds read low 0.983 | locus YJL095W, strain BCK1, active compounds read low 0.967 | locus YJL128C, strain PBS2, active compounds read low 0.944 | locus YJL157C, strain FAR1, active compounds read low 0.953 | locus YJR016C, strain ILV3, active compounds read low 0.977 | locus YJR066W, strain TOR1 (second series), active compounds read low 0.937 | locus YJR066W, strain TOR1, active compounds read low 1.02 | locus YKL048C, strain ELM1, active compounds read low 0.967 | locus YKL067W, strain YNK1, active compounds read low 0.959 | locus YKL101W, strain HSL1, active compounds read low 0.933 | locus YKL193C, strain SDS22, active compounds read low 0.978 | locus YKL203C, strain TOR2, active compounds read low 1.02 | locus YLR133W, strain CKI1, active compounds read low 0.963 | locus YLR403W, strain SFP1, active compounds read low 0.938 | locus YML070W, strain DAK1, active compounds read low 0.945 | locus YMR001C, strain CDC5, active compounds read low 0.986 | locus YMR205C, strain PFK2 (second series), active compounds read low 0.963 | locus YMR277W, strain FCP1, active compounds read low 0.982 | locus YNL006W, strain LST8, active compounds read low 0.99 | locus YNL020C, strain ARK1, active compounds read low 0.966 | locus YNL161W, strain CBK1, active compounds read low 0.978 | locus YNL183C, strain NPR1, active compounds read low 0.964 | locus YNL207W, strain RIO2, active compounds read low 0.967 | locus YNL222W, strain SSU72, active compounds read low 0.978 | locus YNL307C, strain MCK1 (second series), active compounds read low 0.979 | locus YOL078W, strain AVO1, active compounds read low 0.979 | locus YOL136C, strain PFK27, active compounds read low 0.948 | locus YOR061W, strain CKA2, active compounds read low 0.976 | locus YOR119C, strain RIO1, active compounds read low 1.01 | locus YOR231W, strain MKK1, active compounds read low 0.917 | locus YOR329C, strain SCD5, active compounds read low 0.985 | locus YPL031C, strain PHO85, active compounds read low 0.966 | locus YPL153C, strain RAD53, active compounds read low 0.951 | locus YPL204W, strain HRR25, active compounds read low 0.942 | locus YPL209C, strain IPL1, active compounds read low 0.981 | locus YPL256C, strain CLN2, active compounds read low 0.923 | locus YPR025C, strain CCL1, active compounds read low 0.983 | locus YPR106W, strain ISR1, active compounds read low 0.971 | locus YPR111W, strain DBF20, active compounds read low 0.954 | strain NNK1, active compounds read low 0.976 | strain TSCII, active compounds read low 0.988
